Source: PubChem BioAssay (NCI)
The panel holds about 79,000 compounds, 15% with a hit somewhere; the sample as a whole holds those more often. Values without a mark were called inactive. The source made the active and inactive calls. Rule as the data show it: active = growth inhibition above about 70%; inactive = the rest.

Assays:
[1] = NCI Yeast Anticancer Drug Screen. Data for the rad50 strain (AID 155);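 also: 0% = growth of vehicle-only cultures of the same strain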; conditions: S. cerevisiae rad50 strain growth inhibition; at 50.0 µM; active compounds read high
Method in brief: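 Genetically altered yeast (DNA repair pathway); compound treatment; growth inhibition vs vehicle ctrl.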

[2] = NCI Yeast Anticancer Drug Screen. Data for the mec2-1 strain (AID 157); conditions: S. cerevisiae mec2-1 strain, at 50.0 µM, active compounds read high
Method in brief: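 Growth inhibition is read against vehicle-treated controls after compound exposure of the mec2-1 yeast strain, which is defective in DNA damage repair or cell cycle control.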

[3] = NCI Yeast Anticancer Drug Screen. Data for the sgs1 mgt1 strain (AID 161);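 also: 0% = growth of cultures given vehicle only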; conditions: S. cerevisiae sgs1 mgt1 strain, at 50.0 µM, active compounds read high
Method in brief: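 This yeast growth screen uses a strain with defined DNA-repair lesions; compound-treated growth is compared with vehicle-treated growth.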

[4] = NCI Yeast Anticancer Drug Screen. Data for the cln2 rad14 strain (AID 165);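 also: 0% = growth equal to vehicle treated cultures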; conditions: S. cerevisiae cln2 rad14 strain, at 50.0 µM, active compounds read high
Method in brief: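 Growth inhibition, relative to vehicle-treated controls, is the read-out. The test organism is a yeast strain with defined genetic alterations, cln2 rad14.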

[5] = NCI Yeast Anticancer Drug Screen. Data for the bub3 strain (AID 167); conditions: S. cerevisiae bub3 mutant strain, at 50.0 µM, active compounds read high
Method in brief: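 Yeast carrying a defined mutation is treated with each compound, and growth is compared with that of vehicle-exposed cells to give inhibition.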

[6] = NCI Yeast Anticancer Drug Screen. Data for the mlh1 rad18 strain (AID 175); conditions: S. cerevisiae mlh1 rad18 strain growth inhibition; at 50.0 µM; active compounds read high
Method in brief: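 Cells of a genetically altered yeast strain, deficient in DNA damage repair, were treated with compound. Their growth was then compared with that of vehicle-treated cultures to give inhibition.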

SMILES	growth inhibition [1]	growth inhibition [2]	growth inhibition [3]	growth inhibition [4]	growth inhibition [5]	growth inhibition [6]
CCCCCC(O)c1ccccc1 (stereo unspecified)	22.7%	-15.1%	11.2%	-6.8%	-7.1%	17.5%
NNC(=O)C(CC(C(=O)NN)C(=O)NN)C(=O)NN	47.5%	-1.5%	5.25%	-22.5%	13.9%	29.7%
C[C@H](CCC(=O)O)[C@H]1CC[C@H]2[C@@H]3[C@@H](O)C[C@@H]4C[C@H](O)CC[C@]4(C)[C@H]3C[C@H](O)[C@]12C	-3.3%	-7.05%	11.1%	-20.6%	-14.7%	7.8%
O=C(O)c1nc(-c2ccccc2)[nH]c1C(=O)O	20.5%	5.6%	12.8%	-15.8%	30.6%	24.4%
CC(C)C(CN)(c1ccccc1)c1ccccc1	-4.4%	-7.75%	-8.85%	-59%	-3.3%	-10.9%
COc1cc(C(=O)C[n+]2ccccc2)ccc1O	95.3% (active)	86.2% (active)	84.5% (active)	97.2% (active)	97.7% (active)	99.5% (active)
CCOC(=O)c1c[nH]c2c(Cl)c(C)ccc2c1=O	-40.1%	-48.1%	-17.6%	-110%	-30.1%	-4.75%
CCCNC(=O)Nc1ccc(Nc2ccccc2)cc1	5.9%	2.5%	-0.5%	4.4%	18.2%	2%
CC(=O)Nc1ccc(S(=O)(=O)NNc2nc(N3CCCC3)nc(N3CCCC3)n2)cc1	1.7%	-8.1%	-14.4%	1.8%	-1.25%	2.15%
CCN(CC)C(=S)N1C(=O)C2C3CCC(O3)C2C1=O (stereo unspecified)	19.1%	11.9%	13.2%	6.75%	28.2%	-11.2%
COc1ccc2c(c1)CC[C@@H]1[C@@H]2CC[C@]2(C)C(=O)/C(=N/O)C[C@@H]12	-15%	4.85%	1.85%	-34%	31.5%	-14.2%
CCOP(=O)(OCC)/C(C#N)=C/c1ccc2ccccc2c1	-7.5%	-5.05%	-16.8%	-16.3%	5%	-13.6%
NC1=NC(=O)C2(CCCCC2)S1	-9.6%	-4.8%	-21.2%	-47.6%	-8%	-24.6%
COc1cccc2c1oc(=O)c1ccccc12	9.55%	-6.75%	-19.6%	-66.8%	-2.35%	-5.85%
CCNCCNC(=O)c1ccc(I)cc1	-33.9%	-7.2%	-4.2%	6.65%	-14.8%	-10.8%
CCOC(=O)c1cc(C)nc(Cl)c1[N+](=O)[O-]	19.4%	5.9%	4.35%	0.65%	-3.45%	6.95%
CC1=CCCCC1=O	-7.25%	-4.35%	5.6%	2.4%	-12.9%	-4.15%
CCC(CO)NC(=O)/C=C/c1ccccc1Cl (stereo unspecified)	7%	14.4%	1.55%	2.3%	-0.7%	10.5%
O=C1C=C(c2ccccc2)CSC1	3.7%	-10.1%	-9.45%	-79.3%	-8.75%	-4.85%
Cn1c(=O)oc2cc(Br)ccc21	-8.9%	0.7%	-3.1%	18.9%	23%	-67.8%
c1ccc(Cc2cc(-c3cc(Cc4ccccc4)[nH]n3)n[nH]2)cc1	22.2%	11.2%	19.4%	19.2%	5.4%	20.9%

SMILES	growth inhibition [1]	growth inhibition [2]	growth inhibition [3]	growth inhibition [4]	growth inhibition [5]	growth inhibition [6]
CCCC(C)OC(=O)Nc1cccc(O)c1 (stereo unspecified)	-2.3%	-10.9%	-5.3%	-10.9%	-21.5%	-5.05%
CCc1cccc(CC)c1Nc1nc(C)nc2c1cnn2C	-3.55%	-1.85%	5.55%	-40.1%	5.35%	3.95%
Cc1cc2c(cc1C)NC(=O)CC(=O)N2	-3.45%	-28.8%	-8.45%	1.95%	-18.7%	14.4%
CC(=O)Nc1c(F)c(F)c(F)c(F)c1F	20.1%	2.2%	-11.7%	-35%	14.3%	-13.1%
CC(C)=C(C)CCC(C)CC(C)O (stereo unspecified)	-2.9%	-14%	-0.05%	-5.6%	-5.9%	-5.85%
COc1ccc(/C(C)=N/NC(N)=S)cc1OC	6.65%	-17.9%	2.45%	16%	-13.3%	3.45%
CCOC(=O)C(NC(=O)c1ccccc1)(c1ccc(S(=O)(=O)Nc2onc(C)c2C)cc1)C(F)(F)F (stereo unspecified)	7.3%	-8.9%	-18.9%	-12.1%	-10.6%	-4.25%
N#Cc1nc(NC(=O)c2ccccc2C(=O)O)c(C#N)[nH]1	1.5%	14.1%	-20.8%	4.95%	-8.85%	-29.3%
Fc1ccc(-c2ncc(-c3ccccc3)o2)cc1	0.95%	-22.9%	5.45%	0.05%	-14.8%	-12.9%
CC(C)(C)C(=O)CC(=O)C(C)(C)C.CC(C)(C)C(=O)CC(=O)C(C)(C)C.CC(C)(C)C(=O)CC(=O)C(C)(C)C.[Co]	-10.1%	-8.95%	21.4%	16%	-0.6%	0.15%
O=[N+]([O-])c1ccc2[nH]ccc2c1	8.75%	-4.25%	-2.7%	10.7%	3.6%	7.5%
NC1(c2ccccc2)C2CC3CC(C2)CC1C3 (stereo unspecified)	14.1%	1%	-9.1%	-48.8%	7.25%	3.7%
CO/N=C1C=C/C(=N\OC)C\1	10.7%	-28.2%	0.5%	7.55%	-19.1%	0.8%
OCCSCc1cc2c(cc1Br)OCO2	-29.5%	-2%	-11.8%	19.8%	12.4%	2.15%
CC(C)[C@@H](C)[C@@]1(C)C[C@@H]1[C@@H](C)[C@H]1CC[C@@H]([C@@H]2CC=C3C[C@@H](O)CC[C@]3(C)C2=O)[C@]1(C)CCO	13.9%	9.65%	19.3%	-17.9%	-7.35%	-3.35%
O=C/C=C/c1ccc2c(c1)OC(CO)C(c1ccc(O)c(O)c1)O2 (stereo unspecified)	9.15%	2.2%	6.7%	8.15%	9.7%	3.2%
Cc1ccccc1NC(=O)c1ccccc1	1.35%	2.3%	-5.6%	-14.7%	5.85%	3.1%
Clc1ccc(CSC2=NCCN2)cc1Cl	-17%	-26.4%	-21.9%	-24.4%	-14%	12.8%
Cn1[nH]c(=O)c2ncccc2c1=O	-4.7%	-10.1%	-13.5%	-87.8%	-10.3%	4.95%
Cc1ccc(-c2c(C#N)c(-c3ccc(Cl)cc3)c(C#N)c(=O)n2NS(=O)(=O)c2ccc(C)cc2)cc1	20.9%	19.8%	30.4%	44.6%	15.7%	13.2%
